We go through ten compounds from ChEMBL document CHEMBL1157539, “Thousands of chemical starting points for antimalarial lead identification” (Nature, 2010).

A word on the Inhibition: it is the drop in the measured response relative to a control, in per cent. A higher Inhibition goes with a strong effect.

Holding throughout (type): functional
Assay [1] has as its system Plasmodium falciparum. Nature of the assay: GSK_TCMDC: Inhibition of Plasmodium falciparum 3D7 in whole red blood cells, using parasite LDH activity as an index of growth. Test compounds present at 2uM.
In assay [2] the test system is Plasmodium falciparum. Kind of assay: GSK_TCMDC: Inhibition of Plasmodium falciparum Dd2 in whole red blood cells, using parasite LDH activity as an index of growth. Test compounds present at 2uM.
For a further assay, the system named is HepG2. Nature of the assay: GSK_TCMDC: Percent inhibition of human HepG2 cell line. Test compounds present at 10uM.

`O=C(N1CCN(c2ccc(C(F)(F)F)cc2[N+](=O)[O-])CC1)C(Cl)(Cl)Cl`: the Inhibition in the assay with Plasmodium falciparum [1] came out at 100%; in the assay on Plasmodium falciparum [2], 99%; with HepG2, 29%.

With `CC1CCC(C[C@@H](C(=O)N[C@H](C(=O)Nc2nccs2)[C@@H](C)O)[C@H](CCC(F)(F)F)N(O)C=O)CC1` (stereo not given in full), the Inhibition in the assay with Plasmodium falciparum [1] was determined as 95%; in the assay on Plasmodium falciparum [2], 94%; with HepG2, 0%.

Take `CCCCCCNC(=O)C(N)CCCC(N)C(=O)NCCCCCC.Cc1ccc(S(=O)(=O)O)cc1` (stereo not given): the values for the Inhibition in the assay on Plasmodium falciparum [1], with Plasmodium falciparum [2] and with HepG2 were 99%, 0% and 0%, respectively.

For `O=C(Nc1ccc(N2CCN(C(=O)/C=C/c3ccccc3)CC2)c(Cl)c1)c1ccc([N+](=O)[O-])o1`, the Inhibition in the assay on Plasmodium falciparum [1] was 97%; with Plasmodium falciparum [2] it was 90%; in the assay on HepG2, 98%.

Take `Fc1ccc(-c2cncc(Nc3ccncc3)n2)cc1`: the Inhibition with Plasmodium falciparum [1] is 88%; in the assay on Plasmodium falciparum [2] it was 11%; with HepG2 it was 8%.

`O=C(/C=C/c1ccc(Cl)c(Cl)c1)NCCCCCN1CCCN(C(=O)Nc2ccc(C(F)(F)F)cc2)CC1`: the Inhibition is reported as 100% in the assay with Plasmodium falciparum [1], 7% with Plasmodium falciparum [2] and 31% in the assay with HepG2.

Turning to `c1ccc2cc3c(Nc4ccc(N5CCCCC5)cc4)ccnc3cc2c1`, the Inhibition in the assay with Plasmodium falciparum [1] is given as 100%; in the assay with Plasmodium falciparum [2], 36%; with HepG2, 21%.

For the compound `Cn1c(NC(=O)C2CCC(CNC(=O)c3ccc(O)c(-c4ccc(Cl)c(Cl)c4)c3)CC2)nc2ccccc21` (stereo not given), the Inhibition with Plasmodium falciparum [1] turned out to be 99%; in the assay with Plasmodium falciparum [2], 100%; in the assay on HepG2 it was 40%.

Consider `CCOc1ccc(N2C(N)=NC(N)=NC2(C)C)cc1.Cl`, for which the Inhibition in the assay on Plasmodium falciparum [1] was determined as 95%; in the assay with Plasmodium falciparum [2], 0%; with HepG2, 10%.

Consider `Cc1ccc(CN2CCCCC(NC(=O)c3cc4ccccc4s3)C2)cc1.O=C(O)C(F)(F)F` (stereo not given), for which the Inhibition in the assay with Plasmodium falciparum [1] came out at 94%; with Plasmodium falciparum [2], 8%; in the assay on HepG2, 9%.
